For test [1], the target named is Estrogen receptor beta (Homo sapiens) (UniProt Q92731). Nature of the test: qHTS assay to identify small molecule antagonists of the estrogen receptor beta (ER-beta) signaling pathway (AID 1259378; active means well fitted inhibition curve with a large enough effect in the signal ratio in the repeat runs, not every such curve was filed as active; the % refers to the signal ratio; further: potency means the concentration at half of the fitted maximal effect). The procedure, abridged: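 Antagonist mode: compounds added to beta-lactamase reporter HEK293T ER-beta-UAS cells stimulated with E2 (1nM final), 16 hr at 37C. LiveBLAzer B/G FRET substrate, 2 hours room temperature, fluorescence read-out.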

Test [2] is described as follows: qHTS assay to identify small molecule agonists of the androgen receptor (AR) signaling pathway in the presence of an antagonist - cell viability counter screen (AID 1259379). Further: nearly all actives have a fitted effect of over 25% in size. Further: potency means the concentration at half of the fitted maximal effect. The procedure, abridged:
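Nilutamide-containing (3.0uM final) MDA-kb2 cultures, 3,000 cells/well, were treated with compounds across 15 concentrations. After 16 hr at 37C with no CO2, cell viability was determined by CellTiter-Fluor fluorescence in the luciferase assay wells.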
For orientation: Quantitative high-throughput screening tests each substance at several concentrations.

Test [3] is described as follows: qHTS assay to identify small molecule agonists of the estrogen receptor beta (ER-beta) signaling pathway - cell viability counter screen (AID 1259380). Further: nearly all actives have a fitted effect of over 30% in size. Further: potency means the concentration at half of the fitted maximal effect. The procedure, abridged:
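Steps: plate ER-beta-UAS-bla HEK293T cells, rest 6 hr; add compounds in DMSO; incubate 16 hr at 37C, 5% CO2; add FRET substrate 2 hr; add CellTiter-Glo, wait 30 min at room temperature; read luminescence.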

Test [4] can be described thus: qHTS assay to identify small molecule antagonists of the estrogen receptor beta (ER-beta) signaling pathway - cell viability counter screen (AID 1259382). Further: nearly all actives have a fitted effect of over 55% in size. Further: potency means the concentration at half of the fitted maximal effect. The procedure, abridged:
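Viability is scored by CellTiter-Glo luminescence (30 min, room temperature) in ER-beta-UAS-bla HEK293T wells already read for reporter fluorescence. Compound exposure lasts 16 hr at 37C alongside 1nM 17-beta-estradiol in charcoal-stripped serum medium.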

The target in test [5] is Estrogen receptor (Homo sapiens) (UniProt P03372). Nature of the test: qHTS assay to identify small molecule agonists of the estrogen receptor alpha (ER-alpha) signaling pathway in the presence of an antagonist (AID 1259383; calls by dose curve; further: top concentration of the series differs between compounds; nearly all actives have a fitted effect of over 15% in size). Put shortly: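 Readout was ERE-driven luciferase luminescence in VM7Luc4E2 cells, which express full-length ER-alpha endogenously. Compounds were tested at 15 concentrations for 22hr alongside 10.0nM ICI-182,780 (final concentration).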

The nature of test [6]: qHTS assay to identify small molecule agonists or antagonists of the thyroid stimulating hormone receptor (TSHR) signaling pathway - wild type cell line counter screen (AID 1259384; calls by dose curve). The procedure, abridged: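 Counter screen in untransfected Hek293: compounds (15-point titration, triplicate) plus phosphodiesterase inhibitor Ro20-1724 added after 18 h plating; 30 min RT. Intracellular cAMP via competitive d2/cryptate immunoassay, 1 h incubation.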

Test [7] concerns the target Thyrotropin receptor (Homo sapiens) (UniProt P16473). Nature of the test: qHTS assay to identify small molecule antagonists of the thyroid stimulating hormone receptor (TSHR) signaling pathway (AID 1259385; calls by dose curve; further: nearly all actives have a fitted effect of over 20% in size). The procedure, abridged:
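Antagonist mode: compound-treated TSHR-expressing HEK293 cells were stimulated with 1.5 ng/mL TSH (final) in presence of Ro20-1724 for 30 min at RT. HTRF cAMP detection after 1 h; each compound tested at 15 concentrations, triplicate.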

Test [8] in a line: qHTS assay to identify small molecule agonists of the estrogen receptor alpha (ER-alpha) signaling pathway in the presence of an antagonist - cell viability counter screen (AID 1259386).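 Further: cells exposed to compounds for 22 h at 37 °C before the viability read; nearly all actives have a fitted effect of over 30% in size.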 Further: potency means the concentration at half of the fitted maximal effect. Put shortly:
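In this counter screen, compound effects on VM7Luc4E2 viability were tested in the presence of the antagonist ICI-182,780 at 10.0nM final. Compounds were dosed at 15 concentrations, exposure lasted 22hr, and the CellTiter-Fluor signal was read.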

The target of test [9] is Androgen receptor (Homo sapiens) (UniProt P10275). Nature of the test: qHTS assay to identify small molecule agonists of the androgen receptor (AR) signaling pathway in the presence of an antagonist (AID 1259381; calls by dose curve; further: nearly all actives have a fitted effect of over 15% in size; further: potency means the concentration at half of the fitted maximal effect). The procedure, abridged: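 Reporter-gene luminescence from MDA-kb2 cells exposed 16hr at 37C (0% CO2) to 15-point compound titrations with 3.0uM final nilutamide as AR antagonist.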

Test [10] addresses Progesterone receptor (Homo sapiens) (UniProt P06401). Nature of the test: qHTS assay to identify small molecule agonists of the progesterone receptor (PR) signaling pathway (AID 1346784; calls by dose curve; further: nearly all actives have a fitted effect of over 30% in size). The procedure, abridged: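 HEK 293T PR-UAS-bla reporter cells, 2% charcoal-stripped FBS; 6 hr settle at 37C/5% CO2, compound (DMSO) 16 hr, LiveBLAzer B/G FRET substrate 2 hr RT, fluorescence intensity read.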

“And” between values parts separate entries of the source, which are not always exact repeats. Equal values may be shown once. Results filed as inconclusive are left out. More than one record can exist for a structure, and the calls need not agree. The source made the active and inactive calls. Unless noted, the call rests on the fitted dose curve; in most records, active means well fitted curve in the direction sought with a large enough effect in the repeat runs; inconclusive means weak or mixed curves; inactive means no such curve, though single readings can be large; an effect the other way counts as inactive or inconclusive.

Chain of Estrogen receptor (Homo sapiens) (P03372 whole entry, looked up): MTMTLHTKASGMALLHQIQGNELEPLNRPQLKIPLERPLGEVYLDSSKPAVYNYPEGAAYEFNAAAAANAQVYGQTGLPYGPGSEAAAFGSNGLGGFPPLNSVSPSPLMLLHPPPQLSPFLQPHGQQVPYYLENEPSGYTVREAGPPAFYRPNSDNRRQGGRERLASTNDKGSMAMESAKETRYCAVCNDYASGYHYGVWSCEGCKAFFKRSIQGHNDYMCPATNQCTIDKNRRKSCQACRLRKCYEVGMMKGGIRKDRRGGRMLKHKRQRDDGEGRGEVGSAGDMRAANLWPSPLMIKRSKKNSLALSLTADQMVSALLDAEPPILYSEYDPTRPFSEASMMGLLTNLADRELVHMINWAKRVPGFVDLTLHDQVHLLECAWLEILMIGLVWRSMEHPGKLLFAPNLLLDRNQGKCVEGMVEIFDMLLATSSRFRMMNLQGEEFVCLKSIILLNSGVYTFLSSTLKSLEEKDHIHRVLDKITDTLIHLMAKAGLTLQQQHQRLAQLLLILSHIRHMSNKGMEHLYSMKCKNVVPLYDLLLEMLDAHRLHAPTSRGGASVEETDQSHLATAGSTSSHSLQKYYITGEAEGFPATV
Chain of Progesterone receptor (Homo sapiens) (P06401 whole entry, looked up): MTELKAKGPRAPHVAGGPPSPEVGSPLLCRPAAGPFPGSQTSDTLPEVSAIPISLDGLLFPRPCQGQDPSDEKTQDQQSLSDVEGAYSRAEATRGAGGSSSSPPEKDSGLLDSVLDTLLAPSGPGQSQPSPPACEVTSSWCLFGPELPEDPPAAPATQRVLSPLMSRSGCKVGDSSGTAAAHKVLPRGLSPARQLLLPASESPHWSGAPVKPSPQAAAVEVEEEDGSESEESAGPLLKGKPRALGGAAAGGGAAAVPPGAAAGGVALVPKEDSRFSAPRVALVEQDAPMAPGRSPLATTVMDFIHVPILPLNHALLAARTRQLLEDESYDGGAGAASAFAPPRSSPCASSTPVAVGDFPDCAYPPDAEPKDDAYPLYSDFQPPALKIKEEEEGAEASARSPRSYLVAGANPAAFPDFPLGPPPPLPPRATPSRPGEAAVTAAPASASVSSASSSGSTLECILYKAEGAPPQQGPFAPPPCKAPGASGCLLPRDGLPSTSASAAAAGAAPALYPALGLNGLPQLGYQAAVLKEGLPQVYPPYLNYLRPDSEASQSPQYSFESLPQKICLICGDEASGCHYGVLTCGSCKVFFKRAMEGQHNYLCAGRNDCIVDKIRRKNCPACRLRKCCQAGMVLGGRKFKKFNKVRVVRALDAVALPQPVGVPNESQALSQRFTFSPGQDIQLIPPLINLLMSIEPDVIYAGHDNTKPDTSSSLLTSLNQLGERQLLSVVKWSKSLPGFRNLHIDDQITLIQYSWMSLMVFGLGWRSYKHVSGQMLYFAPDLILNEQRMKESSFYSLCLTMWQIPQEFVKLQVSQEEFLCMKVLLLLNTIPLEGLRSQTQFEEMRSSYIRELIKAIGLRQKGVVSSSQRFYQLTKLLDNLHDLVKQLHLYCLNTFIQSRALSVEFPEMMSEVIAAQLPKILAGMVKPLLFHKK
Chain of Thyrotropin receptor (Homo sapiens) (P16473 whole entry, looked up): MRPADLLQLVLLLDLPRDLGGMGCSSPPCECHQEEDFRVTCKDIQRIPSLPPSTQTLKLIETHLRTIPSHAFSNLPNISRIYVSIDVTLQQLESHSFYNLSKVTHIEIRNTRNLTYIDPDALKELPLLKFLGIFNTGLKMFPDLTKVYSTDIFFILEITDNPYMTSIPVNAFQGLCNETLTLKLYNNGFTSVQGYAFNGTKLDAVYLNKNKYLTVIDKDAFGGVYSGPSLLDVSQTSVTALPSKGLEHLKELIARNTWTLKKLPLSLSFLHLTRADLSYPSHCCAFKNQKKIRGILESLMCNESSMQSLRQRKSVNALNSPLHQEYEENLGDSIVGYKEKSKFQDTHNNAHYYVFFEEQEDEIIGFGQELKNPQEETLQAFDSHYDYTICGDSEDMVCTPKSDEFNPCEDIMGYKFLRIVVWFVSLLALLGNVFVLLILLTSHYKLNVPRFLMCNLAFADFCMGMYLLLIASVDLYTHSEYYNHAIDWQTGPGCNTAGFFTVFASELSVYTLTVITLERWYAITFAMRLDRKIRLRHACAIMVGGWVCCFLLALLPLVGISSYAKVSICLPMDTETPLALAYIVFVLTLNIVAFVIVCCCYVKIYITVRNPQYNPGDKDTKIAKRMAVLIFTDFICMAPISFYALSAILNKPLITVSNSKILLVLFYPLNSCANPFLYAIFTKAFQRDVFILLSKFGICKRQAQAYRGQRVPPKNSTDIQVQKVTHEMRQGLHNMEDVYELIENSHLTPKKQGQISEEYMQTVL
Chain of Estrogen receptor beta (Homo sapiens) (Q92731 whole entry, looked up): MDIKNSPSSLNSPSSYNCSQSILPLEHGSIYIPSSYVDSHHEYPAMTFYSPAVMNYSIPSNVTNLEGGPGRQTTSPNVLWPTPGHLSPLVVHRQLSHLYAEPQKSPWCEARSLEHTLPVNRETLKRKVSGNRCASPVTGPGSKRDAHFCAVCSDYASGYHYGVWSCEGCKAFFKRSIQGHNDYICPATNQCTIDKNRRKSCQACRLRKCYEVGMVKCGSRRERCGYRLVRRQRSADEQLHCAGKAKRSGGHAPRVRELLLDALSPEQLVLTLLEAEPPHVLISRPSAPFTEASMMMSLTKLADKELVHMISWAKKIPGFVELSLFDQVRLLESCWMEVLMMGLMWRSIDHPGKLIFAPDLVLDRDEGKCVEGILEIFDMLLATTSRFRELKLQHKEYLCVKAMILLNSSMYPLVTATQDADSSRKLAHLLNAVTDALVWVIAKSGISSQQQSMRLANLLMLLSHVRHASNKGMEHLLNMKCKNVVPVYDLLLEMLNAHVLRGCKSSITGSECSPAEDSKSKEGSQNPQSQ
Chain of Androgen receptor (Homo sapiens) (P10275 whole entry, looked up): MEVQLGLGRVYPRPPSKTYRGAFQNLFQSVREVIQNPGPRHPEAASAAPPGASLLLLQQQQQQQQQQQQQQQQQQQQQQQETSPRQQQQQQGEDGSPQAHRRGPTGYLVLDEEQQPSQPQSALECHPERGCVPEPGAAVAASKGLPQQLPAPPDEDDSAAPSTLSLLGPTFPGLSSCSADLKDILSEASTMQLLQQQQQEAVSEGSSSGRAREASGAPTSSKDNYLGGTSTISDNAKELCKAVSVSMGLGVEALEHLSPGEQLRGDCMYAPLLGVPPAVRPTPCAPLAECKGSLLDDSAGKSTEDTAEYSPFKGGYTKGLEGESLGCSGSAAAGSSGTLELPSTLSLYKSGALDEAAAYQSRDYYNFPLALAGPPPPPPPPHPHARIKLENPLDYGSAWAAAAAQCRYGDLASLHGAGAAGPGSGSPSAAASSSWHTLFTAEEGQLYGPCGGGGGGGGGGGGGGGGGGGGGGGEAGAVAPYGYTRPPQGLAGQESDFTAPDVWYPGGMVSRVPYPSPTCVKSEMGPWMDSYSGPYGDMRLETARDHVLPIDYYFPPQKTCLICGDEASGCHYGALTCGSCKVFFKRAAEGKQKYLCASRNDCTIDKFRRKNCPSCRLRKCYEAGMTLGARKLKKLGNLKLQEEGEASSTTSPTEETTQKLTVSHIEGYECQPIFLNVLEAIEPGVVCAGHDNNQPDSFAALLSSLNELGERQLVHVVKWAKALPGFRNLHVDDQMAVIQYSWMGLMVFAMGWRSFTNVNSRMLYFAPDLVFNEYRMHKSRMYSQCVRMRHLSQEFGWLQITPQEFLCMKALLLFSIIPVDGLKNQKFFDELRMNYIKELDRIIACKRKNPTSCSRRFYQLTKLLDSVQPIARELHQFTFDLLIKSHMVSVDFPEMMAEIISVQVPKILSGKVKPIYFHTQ

As for `Cc1cccc(O)c1C`, the Potency result in test [1], in test [2], in test [3], in test [4], in test [5] and in [6] was “inactive” throughout. The Potency entry in test [7] and in test [8] was “inactive” throughout.

`Nc1ccc(O)cc1`: the Potency result in test [1], in [3], in [5], in test [6], in test [7] and in test [10] was “inactive” in each case. In addition, the Potency is 56.6 µM (active) and inactive in test [2]; 5.04 µM (active) and inactive in test [9]; 63.5 µM (active) and inactive in [4]; 31.8 µM (active) and inactive in test [8].

As to `NC(=Nc1ccccc1)Nc1ccccc1`, the Potency result in test [1], in [2], in [3], in [4], in [5] and in test [6] was “inactive” each time. Also, the Potency result in test [7], in [8] and in test [10] was “inactive” each time.

`O=C1NCC2(CCN(CCc3ccccc3)CC2)O1`: the Potency result in test [1], in test [2], in test [3], in test [4], in [5] and in test [6] was “inactive” throughout. In addition, the Potency result in [7] and in test [8] was “inactive” in each case.

Turning to `c1cnc2cc3c(cc2n1)C1CNCC3C1`, the Potency result in test [1], in test [2], in [3], in test [4], in test [5] and in test [8] was “inactive” in each case.

As for `C#CC(C)(CC)OC(=O)c1ccccc1C(=O)O` (stereo unspecified), the Potency entry in test [1], in test [2], in test [3], in test [9], in test [4] and in test [5] was “inactive” throughout. For the same compound, the Potency entry in test [6], in [8] and in test [10] was “inactive” throughout.

In the case of `C1COC(NC(C2CC2)C2CC2)=N1`, the Potency result in [1], in test [2], in test [3], in test [4], in test [5] and in test [6] was “inactive” in each case. In addition, the Potency entry in [7], in test [8] and in [10] was “inactive” throughout.

As to `CC(=O)OCCOCCOCCOC(C)=O`, the Potency entry in test [1], in [2], in test [3], in test [4], in [5] and in test [7] was “inactive” throughout. In addition, the Potency result in test [8] and in [10] was “inactive” throughout.

As to `CCCCOCCOC(=O)c1ccccc1C(=O)OCCOCCCC`, the Potency result in [1], in test [2], in test [3], in [4], in test [5] and in test [6] was “inactive” each time. Further, the Potency result in [8] and in test [10] was “inactive” each time.

Regarding `O=C(O)c1cc(Cl)cc(Cl)c1`, the Potency result in test [1], in test [2], in test [3], in test [4], in test [5] and in test [6] was “inactive” in each case. Also, the Potency entry in test [7], in [8] and in test [10] was “inactive” each time.

Turning to `CCCCN(CCO)CCCC`, the Potency entry in test [1], in test [2], in test [3], in test [4], in test [5] and in [6] was “inactive” throughout. In addition, the Potency entry in test [7], in test [8] and in test [10] was “inactive” each time.

Take `OCC(CO)N[C@H]1C[C@](O)(CO)[C@@H](O)[C@H](O)[C@H]1O`: the Potency result in [1], in test [2], in test [3], in [9], in test [4] and in [5] was “inactive” in each case. For the same compound, the Potency entry in test [6], in test [7], in [8] and in test [10] was “inactive” each time.

With `COc1nc(C)nc(Cl)c1NC1=NCCN1`, the Potency result in test [1], in [2], in [3], in test [4], in test [5] and in [6] was “inactive” in each case. Moreover, the Potency entry in [7], in test [8] and in test [10] was “inactive” throughout.

For the compound `CO[Si](OC)(OC)c1ccccc1`, the Potency result in test [1], in test [2], in test [3], in test [4], in [5] and in [6] was “inactive” throughout. Moreover, the Potency entry in test [7], in test [8] and in [10] was “inactive” in each case.

As to `CC(=O)N[C@@H](CS)C(=O)O`, the Potency entry in test [1], in [2], in [3], in test [4], in [5] and in test [6] was “inactive” each time. Besides, the Potency entry in test [7], in [8] and in test [10] was “inactive” throughout.

As to `OCCN1CCNCC1`, the Potency result in [1], in test [2], in test [3], in [4], in [5] and in test [6] was “inactive” each time. For the same compound, the Potency entry in test [7] and in test [8] was “inactive” each time.

As for `Clc1ccc2c(c1)C(N1CCNCC1)=Nc1ccccc1O2`, the Potency result in test [1], in test [4], in [5], in test [6], in test [7] and in test [8] was “inactive” each time. Also, the Potency in [2] was 61.1 µM (active) and 29.8 µM (active); in [3] it was 30.6 µM (active) and 23.7 µM (active).

For `BrC1CCC(Br)C(Br)CCC(Br)C(Br)CCC1Br` (stereo unspecified), the Potency result in test [1], in test [2], in [9], in test [5], in test [6] and in test [10] was “inactive” in each case. The Potency is 30.5 µM (active) and 46.1 µM (active) in test [3]; 54.3 µM (active) and 46.1 µM (active) in test [4].

As to `CCN(CC)C(=O)Nc1ccc(OCC(O)CNC(C)(C)C)c(C(C)=O)c1` (stereo unspecified), the Potency result in test [1], in test [2], in test [3], in [9], in test [4] and in test [5] was “inactive” throughout. Besides, the Potency entry in [6], in test [7], in [8] and in [10] was “inactive” throughout.

Turning to `CCCCCC(=O)O[C@]1(C(C)=O)CC[C@H]2[C@@H]3CCC4=CC(=O)CC[C@]4(C)[C@H]3CC[C@@]21C`, the Potency was 6.68 µM (active) in test [1]; 60.7 µM (active) and 29.8 µM (active) in test [2]. For the same compound, the Potency entry in test [3], in test [4], in test [5], in [6] and in test [8] was “inactive” throughout.

Values taken from PubChem BioAssay (Tox21).
